Screens: PubChem, National Center for Advancing Translational Sciences (NCATS)
This is a sample that favours compounds with a hit; in the whole collection about 19% have one here.
HT1080NT lethal = kills 2HG-producing HT-1080-NT fibrosarcoma cells. HT-1080-NT fibrosarcoma viability, CellTiter-Glo ATP luminescence, 48 h. AID 686970. 1.6% of 360,000 active. Potency, µM (highest dose often 46.1 µM), for inactives: at the highest dose activity, negative = less viability, usual class: cytotoxic;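 note: NT is the 2HG producing partner of a matched IDH1 knockdown line; potency is the fitted concentration of half-maximal effect; 0% = DMSO-treated cells and -100% = media-only wells without cells; nearly all actives have a fitted effect of over 55% in size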
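Read-out is CellTiter-Glo luminescence after 10 minutes at room temperature, following 48 hours' compound treatment of HT-1080-NT cells (750 cells/well, RPMI, 5% FBS, 37 degrees C).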
HT1080 IDH1KD tx = toxicity to HT-1080 IDH1 knockdown cells (counter line) | Potency, µM (titrated, usually from 46.1 µM), for inactives: at the highest dose activity, negative = toxicity, hits mostly cytotoxic | HT-1080 IDH1 knockdown viability, ATP luminescence, 48 h | 2% of 360,000 active | AID 686971;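 note: potency is the fitted concentration of half-maximal effect; 0% = DMSO wells and -100% = cell-free medium wells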
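HT-1080-IDH1KD cells (IDH1 knocked down), 750/well in RPMI with 5% FBS, treated with compound 48 h at 37 degrees C. Viability by CellTiter-Glo luminescence, normalised to DMSO and no-cell wells; concentration-response curves classed.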
TDP1 cell CPT = growth inhibition of DT40 Tdp1-/-;hTDP1 cells with camptothecin (screen for TDP1 inhibitors); chicken DT40 Tdp1-/-;hTDP1 cells + 20 nM CPT, ATP luminescence, 48 h; Potency, µM (series often up to 46.2 µM), for inactives: top-dose activity change, negative = growth inhibition, usual class: inhibitors; 12% of 420,000 active; AID 686979; note: potency is the fitted concentration of half-maximal effect; nearly all actives have a fitted effect of over 55% in size
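Cell growth measured by CellTiter-Glo luminescence after a minimum 48 h, 37 C compound exposure with 20 nM CPT in Tdp1-knockout DT40 cells stably expressing hTDP1, seeded 400/well; qHTS titration format.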
ELG1 repair inh = blocks ELG1-dependent DNA repair in HEK293T cells; Potency, µM (doses to about 46.1 µM), for the others: at the top dose activity change, negative = inhibition, usual class: inhibitors; 2.3% of 330,000 active; AID 504467; HEK293T ELG1-luciferase reporter, luminescence, 16 h; DNA damage induced by 5-fluorouridine; note: potency is the fitted concentration of half-maximal effect; nearly all actives have a fitted effect of over 55% in size
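Cells (2,000 per well) received 5-fluorouridine plus test compound or DMSO and were incubated 16 hr at 37 °C, 5% CO2. Luciferase activity was read by luminescence 30 min after ONE-Glo addition; signal suppression marked inhibition of damage-induced ELG1 function.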
IL1B secr inh = blocks inflammasome-driven IL-1 beta release. THP-1 LPS/ATP IL-1B secretion, AlphaLISA, 16 h; hits give low values. activity change, % at 57.5 µM. 4.7% of 360,000 active; in the data active = activity change below about -50%; inconclusive = mostly about -30% to -49%
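Secreted IL-1B measured by AlphaLISA bead assay after 16 h compound exposure of THP-1 cells; compounds (final up to 57.5 uM) added 1 h before LPS (250 ng/mL) and ATP (1.25 mM) stimulation; lower signal means less secretion.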
DT40 TDP1 no CPT = qHTS for Inhibitors of human tyrosyl-DNA phosphodiesterase 1 (TDP1): qHTS in cells in absence of CPT; DT40 Tdp1-/- hTDP1 cells, no CPT, ATP luminescence, 48 h; Potency, µM (doses to about 46.2 µM), without a hit: top-dose activity change, negative = growth inhibition, actives largely listed as inhibitors; 15% of 420,000 active; AID 686978, 2013; note: potency is the fitted concentration of half-maximal effect; nearly all actives have a fitted effect of over 55% in size
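Compound effects on proliferation are scored in DT40 Tdp1-/-;hTDP1 cells in the absence of CPT. ATP levels (CellTiter-Glo luminescence) are recorded after a ≥48 hr, 37 °C incubation.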
The depositor's hits bear a star; ? = inconclusive; / = no result shown; [ ] = remark or other dose. Unless noted, calls come from the whole dose curve; as a rule, active = well fitted curve in the direction sought with a large enough effect; inconclusive = small, poorly fitted or top-dose-only effect, or another doubt; inactive = no such curve, though single readings can be large; an effect the other way counts as inactive or inconclusive. Unless noted, % is set by controls: 0 for no effect and ±100 for the full control effect.

SMILES | HT1080NT lethal | HT1080 IDH1KD tx | TDP1 cell CPT | ELG1 repair inh | IL1B secr inh | DT40 TDP1 no CPT
Cc1ccc2c(CC(=O)Nc3cc(C(F)(F)F)ccc3Cl)coc2c1C | / | / | -7% | / | / | -28%
Cc1ccc(/C=C/C(=O)c2ccccc2O)cc1 | ? | ? | ? | ? | -102* | ?
COc1cccc(-c2ccc(NC(=O)C3CCCN(Cc4ccc(CO)o4)C3)cc2)c1 (stereo not drawn) | 1% | 15% | 16µM* | 0% | -3 | 16µM*
O=C(OCc1ccccc1)N1CCC2CC1c1cc(NCCc3ccccc3)ccc12 (stereo not drawn) | -19% | 3% | ? | / | 10 | ?
COc1ccc(OC)c(CCNC(=O)c2c3c(nc4ccccc24)C(=O)N(C2CCCCC2)C3)c1 | / | / | ? | / | / | 18µM*
COc1cc2cc(CN(CCCN3CCOCC3)C(=O)Nc3ccc(F)cc3)c(=O)[nH]c2cc1OC | -16% | -11% | -29% | -6% | -25 | ?
O=C(COC(=O)Cn1cnc2ccccc21)Nc1cc2c(cc1Cl)C(=O)c1ccccc1C2=O | -7% | -10% | 21µM* | ? | 18 | 16µM*
CCOC(=O)C1CCN(c2nc3c(S(=O)(=O)c4ccccc4)nnn3c3ccsc23)CC1 | / | / | 15µM* | / | / | 21µM*
O=C(CN1CCN(c2ccccc2)CC1)NC(=O)NCc1ccco1 | 10% | 12% | -15% | -2% | -5 | -20%
O=C(NC(Nc1nc2ccc([N+](=O)[O-])cc2s1)(C(F)(F)F)C(F)(F)F)c1ccccc1Cl | 3.3µM* | 2.9µM* | 0.33µM* | ? | -69* | 0.18µM*
CCOc1ccccc1N1CCN(C(=O)c2ccncc2)CC1 | 12% | ? | -1% | 12% | 13 | 7%
Cc1cc(NC(=O)CSc2nc3ccccc3n2CCC#N)no1 | -2% | 6% | 7% | 8% | -56* | 0%
Cc1onc(-c2ccccc2)c1C(=O)OCC(=O)Nc1cc(S(=O)(=O)N2CCOCC2)ccc1Cl | ? | -20% | 23µM* | ? | -21 | 23µM*
Cc1ccc(S(=O)(=O)NCc2ccc(C(=O)N3CCN(c4ccccn4)CC3)cc2)cc1 | -3% | 0% | ? | ? | -6 | ?
CCOC(=O)c1cccc(NC(=O)Nc2cc(OC)ccc2OC)c1 | -26% | ? | ? | -2% | 0 | ?
O=C(C[n+]1cccc(C(=O)Nc2ccccc2)c1)c1ccc(Cl)cc1 | -11% | ? | ? | / | ? | 16µM*
CCSc1nnc(NC(=O)c2ccc(Br)s2)s1 | -2% | 6% | -25% | ? | -22 | ?
CN(C)CC(=O)Nc1ccc2c(c1)[C@H]1C[C@H](CC(=O)NCc3ccc4c(c3)OCO4)O[C@H](CO)[C@H]1O2 | 16% | 6% | -3% | / | 18 | -15%
COc1ccc(Cn2c(=O)[nH]c3cc(C(=O)N4CCN(c5ccccn5)CC4)ccc3c2=O)cc1 | 2% | 4% | 15µM* | ? | -16 | 23µM*
Cc1cccc(C)c1NC(=O)CNC(=O)C1CC(=O)N(Cc2ccccc2)C1 (stereo not drawn) | 5% | 15% | -4% | 17% | -3 | -11%
O=C(Nc1ccn(CCCNCc2ccccc2)c(=O)n1)OCc1ccccc1 | -13% | -10% | ? | / | 5 | ?
C/C(=C\c1ccccc1)C(=O)NCCN1CCOCC1 | 2% | 3% | -4% | 1% | -4 | -14%
CCc1ccccc1NC(=O)/C(=C/c1ccco1)c1ccccc1 | -2% | 4% | ? | ? | -15 | 18µM*
CC(C)NC(=O)Nc1ccc2c(c1)C(=O)N([C@@H](C)CO)C[C@H](C)[C@H](CN(C)S(=O)(=O)c1ccccc1)OCCCC[C@H](C)O2 | 0% | -1% | 18µM* | / | -4 | 12µM*
O=C(COC(=O)CCc1ccccc1)NC1CCS(=O)(=O)C1 (stereo not drawn) | 0% | 2% | 4% | 10% | -4 | -2%
SMILES | HT1080NT lethal | HT1080 IDH1KD tx | TDP1 cell CPT | ELG1 repair inh | IL1B secr inh | DT40 TDP1 no CPT
CCN(CC)C(=O)Cn1cc(/C=C(\C#N)C(=O)N2CCN(c3ccccc3)CC2)c2ccccc21 | 5% | 3% | 21µM* | ? | -7 | ?
CCOCC(=O)Nc1cc(C(=O)OC)ccc1C(=O)OC | 16% | 15% | -17% | 9% | -5 | -16%
CCc1cc(=O)oc2c(C)c(OS(C)(=O)=O)ccc12 | -1% | -4% | -10% | / | -3 | -26%
COc1ccc(-c2cnc3c(NC=O)cc(-c4ccc(F)cc4)cn23)cc1OC | ? | ? | 0.0058µM* | / | -14 | 0.013µM*
CCOC(=O)C1(Cc2cccc(OC)c2)CCN(CC=C(C)C)CC1 | -2% | 7% | ? | -2% | -13 | 16µM*
CCNC(=O)C1(C)CCN(C(=O)c2ccc(-c3ccccc3)cc2)C1 (stereo not drawn) | 4% | 22% | 16µM* | / | 20 | ?
C=CCOc1ccc(/C=N/n2nnnc2N)cc1OC | 3% | 10% | 3% | / | -19 | -3%
O=C(Nc1ccc2nc(SCC(=O)N3CCc4ccccc43)sc2c1)c1ccccc1 | / | / | 5.8µM* | / | / | 2.3µM*
Cc1cc(NC(=O)c2cc(-c3ccccn3)nc3ccccc23)no1 | -4% | -1%[9.24 µM] | -7% | ? | 5 | -21%
CC(C)c1ccc(N(CC(=O)NC2CCCC2)C(=O)CCC(=O)Nc2nccs2)cc1 | 12% | 1% | -30% | -2% | -22 | -17%
CCC(=O)Nc1ccc(C(=O)Nc2cccc(C)n2)cc1 | -4% | -4% | 6% | ? | -28 | -23%
O=C1CCCN1c1ccc(S(=O)(=O)NCc2ccc(F)cc2)cc1 | -1% | -1% | 21µM* | 6% | 45 | ?
O=C1C(Cc2ccccc2)NC(=S)N1Cc1ccccc1 (stereo not drawn) | -3% | 1% | 7% | 5% | -1 | -3%
COc1ccc(S(=O)(=O)N2CCOCC2)cc1NC(=O)CSc1nnc(N)s1 | -2% | 5% | 2% | -4% | 14 | -16%
CN(Cc1ccc(F)cc1)S(=O)(=O)c1nnc(NC(=O)c2ccccc2)s1 | / | / | -14% | -3% | -6 | ?
NCCCCCCCCCCNS(=O)(=O)c1cccc2c(Cl)cccc12 | / | / | ? | / | / | 13µM*
O=C(NCc1cccnc1)c1cc(C2CCCCN2C(=O)OCc2ccccc2)on1 (stereo not drawn) | ? | -3% | ? | / | 0 | ?
Cc1cc(C)n(-c2ccc(C(=O)Nc3ccc(S(=O)(=O)N(C)C)cc3)cc2)n1 | -19% | -13% | ? | ? | 3 | 23µM*
Cc1cccc(C(=O)NC2CCN(CC(=O)Nc3ccccc3Cl)CC2)c1 | 4% | -3% | 0% | -9% | -12 | -5%
